According to article PMC13423814:

Biological target: ACTR2 (UniProt P61160)
Conditions: DSSO, in cells

Chain of S100A10, P60903 (P60903 whole entry): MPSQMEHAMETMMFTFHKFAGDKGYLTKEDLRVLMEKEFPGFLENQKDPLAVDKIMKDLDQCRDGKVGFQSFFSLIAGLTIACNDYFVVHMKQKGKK
Chain of TCP1, P17987 (P17987 whole entry): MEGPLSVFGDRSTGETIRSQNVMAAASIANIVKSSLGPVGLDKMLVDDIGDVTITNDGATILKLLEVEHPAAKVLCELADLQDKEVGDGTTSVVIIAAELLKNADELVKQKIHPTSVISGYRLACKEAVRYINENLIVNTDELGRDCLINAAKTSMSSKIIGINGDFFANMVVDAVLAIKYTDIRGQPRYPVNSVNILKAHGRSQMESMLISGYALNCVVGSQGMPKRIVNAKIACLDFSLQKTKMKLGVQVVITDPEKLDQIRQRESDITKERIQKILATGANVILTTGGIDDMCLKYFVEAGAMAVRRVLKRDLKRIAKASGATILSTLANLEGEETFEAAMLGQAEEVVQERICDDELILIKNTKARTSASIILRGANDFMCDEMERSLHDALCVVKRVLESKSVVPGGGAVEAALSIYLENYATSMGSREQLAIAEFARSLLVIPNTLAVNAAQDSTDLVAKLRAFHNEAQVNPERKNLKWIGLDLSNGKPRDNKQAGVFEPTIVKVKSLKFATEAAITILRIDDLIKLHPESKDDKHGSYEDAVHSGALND
Chain of PDCD5, O14737 (O14737 whole entry): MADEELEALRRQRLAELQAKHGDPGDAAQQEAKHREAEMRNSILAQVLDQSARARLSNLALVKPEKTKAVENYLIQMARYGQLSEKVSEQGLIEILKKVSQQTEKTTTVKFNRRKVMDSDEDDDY
Chain of HSPA8, P11142 (P11142 whole entry): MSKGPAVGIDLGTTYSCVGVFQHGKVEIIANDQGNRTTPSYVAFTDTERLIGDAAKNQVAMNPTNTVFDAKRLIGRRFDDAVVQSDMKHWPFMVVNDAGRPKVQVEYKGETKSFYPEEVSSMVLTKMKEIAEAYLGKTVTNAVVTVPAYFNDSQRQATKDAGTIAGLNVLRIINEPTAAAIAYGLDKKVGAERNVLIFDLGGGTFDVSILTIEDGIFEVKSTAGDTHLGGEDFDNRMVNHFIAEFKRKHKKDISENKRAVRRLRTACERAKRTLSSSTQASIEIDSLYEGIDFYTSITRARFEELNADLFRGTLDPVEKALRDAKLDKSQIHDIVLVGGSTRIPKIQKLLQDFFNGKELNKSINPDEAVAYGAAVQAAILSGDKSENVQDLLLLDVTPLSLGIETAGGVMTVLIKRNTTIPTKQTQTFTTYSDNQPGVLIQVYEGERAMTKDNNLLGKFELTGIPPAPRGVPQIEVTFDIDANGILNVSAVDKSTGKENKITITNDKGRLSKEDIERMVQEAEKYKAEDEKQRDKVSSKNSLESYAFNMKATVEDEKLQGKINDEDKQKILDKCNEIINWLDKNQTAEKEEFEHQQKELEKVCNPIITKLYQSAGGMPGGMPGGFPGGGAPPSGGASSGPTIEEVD
Chain of CCT3, P49368 (P49368 whole entry): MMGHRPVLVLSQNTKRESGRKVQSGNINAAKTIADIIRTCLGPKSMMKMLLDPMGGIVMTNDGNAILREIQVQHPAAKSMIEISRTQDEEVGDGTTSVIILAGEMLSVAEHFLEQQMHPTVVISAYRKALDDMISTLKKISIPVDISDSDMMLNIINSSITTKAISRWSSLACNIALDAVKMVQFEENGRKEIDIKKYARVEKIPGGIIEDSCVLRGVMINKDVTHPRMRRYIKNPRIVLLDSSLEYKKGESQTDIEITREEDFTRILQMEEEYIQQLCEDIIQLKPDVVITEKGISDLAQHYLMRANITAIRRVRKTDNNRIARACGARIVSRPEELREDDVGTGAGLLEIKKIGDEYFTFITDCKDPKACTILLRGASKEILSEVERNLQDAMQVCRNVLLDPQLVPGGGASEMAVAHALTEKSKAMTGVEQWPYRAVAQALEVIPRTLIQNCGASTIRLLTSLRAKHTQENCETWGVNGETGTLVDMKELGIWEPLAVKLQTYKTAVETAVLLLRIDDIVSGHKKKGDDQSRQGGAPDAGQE
Chain of FDXR, P22570 (P22570 whole entry): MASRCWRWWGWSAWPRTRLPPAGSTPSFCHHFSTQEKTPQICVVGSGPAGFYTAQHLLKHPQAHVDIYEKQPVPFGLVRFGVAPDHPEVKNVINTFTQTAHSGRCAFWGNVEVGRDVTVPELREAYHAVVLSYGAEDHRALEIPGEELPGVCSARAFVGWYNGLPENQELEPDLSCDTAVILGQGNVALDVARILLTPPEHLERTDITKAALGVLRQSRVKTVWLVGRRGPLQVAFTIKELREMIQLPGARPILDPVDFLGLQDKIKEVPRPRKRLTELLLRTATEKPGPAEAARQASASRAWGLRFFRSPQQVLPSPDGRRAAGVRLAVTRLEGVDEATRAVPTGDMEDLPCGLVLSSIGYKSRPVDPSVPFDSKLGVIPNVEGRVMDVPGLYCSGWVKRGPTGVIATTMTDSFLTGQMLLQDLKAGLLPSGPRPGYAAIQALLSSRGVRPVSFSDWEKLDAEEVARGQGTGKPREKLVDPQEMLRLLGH
Chain of GOT2, P00505 (P00505 whole entry): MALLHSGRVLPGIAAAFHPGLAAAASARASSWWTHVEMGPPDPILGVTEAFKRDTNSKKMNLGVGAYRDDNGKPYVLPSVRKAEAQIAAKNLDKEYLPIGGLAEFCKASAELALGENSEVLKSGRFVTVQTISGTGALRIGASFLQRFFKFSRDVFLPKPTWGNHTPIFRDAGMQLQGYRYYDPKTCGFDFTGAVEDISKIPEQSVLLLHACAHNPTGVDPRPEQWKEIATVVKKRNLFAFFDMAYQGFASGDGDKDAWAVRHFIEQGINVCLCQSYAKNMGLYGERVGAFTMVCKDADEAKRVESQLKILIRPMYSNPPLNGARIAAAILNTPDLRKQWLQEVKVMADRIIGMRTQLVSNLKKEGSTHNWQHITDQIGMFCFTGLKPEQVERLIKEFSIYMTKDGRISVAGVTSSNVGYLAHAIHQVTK
Chain of YWHAE, P62258 (P62258 whole entry): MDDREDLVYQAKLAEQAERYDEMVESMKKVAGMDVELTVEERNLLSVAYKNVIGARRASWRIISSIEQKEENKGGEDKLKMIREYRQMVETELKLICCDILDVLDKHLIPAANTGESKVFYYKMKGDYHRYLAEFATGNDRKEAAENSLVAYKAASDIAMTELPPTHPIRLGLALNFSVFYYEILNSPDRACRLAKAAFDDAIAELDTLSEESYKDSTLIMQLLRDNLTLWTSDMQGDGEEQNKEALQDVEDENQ

Row | Substance | cross-linked residues
1 | ARPC3, O15145 | K61 - K46
2 | ARPC1B, O15143 | K307 - K253
3 | GMFB, P60983 | K110 - K368

Biological target: AHNAK2 (UniProt Q8IVF2)
Conditions: DSSO, in cells

Row | Substance | cross-linked residues
4 | YWHAE, P62258 | K69 - K312
5 | S100A10, P60903 | K57 - K2639
6 | HSPA8, P11142 | K601 - K1932

Biological target: C1QBP (UniProt Q07021)
Conditions: DSSO, in cells

Chain of C1QBP (Q07021 whole entry): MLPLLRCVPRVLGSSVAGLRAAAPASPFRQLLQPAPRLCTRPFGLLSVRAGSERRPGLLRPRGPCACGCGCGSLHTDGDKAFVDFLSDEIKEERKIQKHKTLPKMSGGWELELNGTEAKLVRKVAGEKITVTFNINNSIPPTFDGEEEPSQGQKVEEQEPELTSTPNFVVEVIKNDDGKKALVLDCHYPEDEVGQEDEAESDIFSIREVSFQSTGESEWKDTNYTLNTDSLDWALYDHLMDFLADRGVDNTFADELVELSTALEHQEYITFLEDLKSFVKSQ

Row | Substance | cross-linked residues
7 | MDH2, P40926 | K239 - K123
8 | GOT2, P00505 | K90 - K123
9 | FDXR, P22570 | K287 - K123

Biological target: CCT4 (UniProt P50991)
Sequence (P50991 whole entry): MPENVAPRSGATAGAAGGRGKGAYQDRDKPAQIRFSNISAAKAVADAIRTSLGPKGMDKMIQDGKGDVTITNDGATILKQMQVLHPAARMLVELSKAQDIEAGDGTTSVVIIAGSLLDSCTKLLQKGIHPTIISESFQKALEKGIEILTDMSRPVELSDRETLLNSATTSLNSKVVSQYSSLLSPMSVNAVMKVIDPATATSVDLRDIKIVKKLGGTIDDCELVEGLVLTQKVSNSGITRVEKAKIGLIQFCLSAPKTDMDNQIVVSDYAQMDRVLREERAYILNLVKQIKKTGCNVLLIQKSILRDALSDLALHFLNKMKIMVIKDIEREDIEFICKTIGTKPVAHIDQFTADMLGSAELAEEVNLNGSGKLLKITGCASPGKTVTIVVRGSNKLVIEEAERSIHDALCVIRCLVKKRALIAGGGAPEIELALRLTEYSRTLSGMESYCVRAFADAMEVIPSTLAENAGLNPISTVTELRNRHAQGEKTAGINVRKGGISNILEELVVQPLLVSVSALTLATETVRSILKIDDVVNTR
Conditions: DSSO, in cells

Row | Substance | cross-linked residues
10 | CCT3, P49368 | K529 - K65
11 | PDCD5, O14737 | K110 - K395
12 | TCP1, P17987 | K126 - K55
